Holding throughout (assay): NCI-60 one-dose screen, 48 h (100 = growth as untreated, 0 = no growth, -100 = all killed)
Common to all, as to details: 10 µM unless noted

Assay [1] relates to NCI-H23 lung.
In assay [2] the test system is NCI-H226 lung.
Assay [3] relates to NCI-H322M lung.
Assay [4] deals with HOP-62 NSCLC.
Assay [5] concerns HOP-92 NSCLC.
The test system of assay [6] is NCI-H522 lung.
The subject of assay [7] is A549/ATCC NSCLC.
For assay [8], the system named is 786-0 renal.
The subject of assay [9] is COLO 205 colon.
Assay [10] concerns NCI-H460 lung.

Each structure is given as a SMILES string. This is part of a sample that, as a whole, favours compounds with a hit. Of some 83,000 tested, about 20% had one in any assay.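 Compound tested at a single concentration for 48 hours in 96-well plates; a percent growth value below 10 was scored as active.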 Unmarked numbers belong to inactive results. Calls of active or inactive are those of the source.

As for `CC(=O)[C@@H]1CC[C@]2(C(=O)O)CC[C@]3(C)[C@H](CC[C@@H]4[C@@]5(C)Cc6c([nH]c7ccccc67)C(C)(C)[C@@H]5CC[C@]43C)[C@@H]12`, the growth was 54.4% in [1]; 64% in assay [2]; 77.3% in assay [3]; 74.8% in [4]; 80% in [5]; 46.4% in [6]. Further, the growth in assay [7] was 31.4%; in assay [8] it was 75.1%; in assay [9], 79.6%.

As to `CN1CC=C(c2cc(NC(=O)Nc3ccc(Oc4ccnc(NC(=O)C5CC5)c4)c(F)c3)cc(C(F)(F)F)c2)CC1`, the growth was -14.8% (active) in assay [1]; 4.49% (active) in assay [2]; 7.64% (active) in assay [3]; -13.2% (active) in [4]; -17% (active) in assay [5]; -49.8% (active) in assay [6]. The growth was -6.76% (active) in assay [7], -6.75% (active) in assay [8] and -26.2% (active) in assay [9].

Regarding `COc1cc(NC(=O)Nc2cnc(Nc3ccc(N4CCOCC4)cc3)nc2Oc2ccc(F)cc2)cc(OC)c1`, the growth in [1] was 81.2%; in assay [2] it was 88%; in [3], 97.2%; in [4], 89.5%; in assay [5] it was 78.6%; in assay [6], 92.5%. In addition, the growth in [7] was 55.6%; in assay [8], 38.8%; in assay [9], 111%.

As for `CCCCc1n(Cc2ccc3ccccc3n2)cc[n+]1Cc1ccc2ccccc2c1`, the growth in [1] was -1.01% (active); in [2], 14.2%; in assay [3] it was 30.6%; in [4], 17.4%; in [5] it was -33.9% (active); in assay [6] it was -8.22% (active). The growth in assay [7] was 27%; in assay [8], 20.4%; in assay [9] it was -74.2% (active).

With `C=C(C)[C@@H]1CC[C@]2(C(=O)n3ccnc3)CC[C@]3(C)[C@H](CC[C@@H]4[C@@]5(C)CCCNC(C)(C)[C@@H]5CC[C@]43C)[C@@H]12`, the growth in [1] is 38.8%; in [2], 64.5%; in [3], 66.9%; in assay [4], 66.3%; in assay [5] it was 51.5%; in [6], 50.7%. The growth is 23% in assay [7], 29.9% in [8] and -69.8% (active) in assay [9].

Consider `S=c1ssnc1-c1cc2ccccc2o1`, for which the growth in assay [1] is 84.3%; in [2] it was 92.9%; in assay [3] it was 91.8%; in assay [4], 86.7%; in assay [5] it was 4.61% (active); in assay [6], 79.2%. Also, the growth is 88.2% in assay [7], 24.1% in assay [8] and 83.6% in assay [9].

For `C=C1C(=O)O[C@H]2[C@H]1CC/C(C=Nc1c(N)cc(C(F)(F)F)cc1Br)=C\CC[C@@]1(C)O[C@@H]21`, the growth in assay [1] is 30%; in assay [2], 38.3%; in [3], 77.8%; in assay [4] it was 52%; in assay [5], -15.5% (active); in assay [6], -68% (active). The figures for the growth in assay [7], in assay [8] and in [9] were 58%, -41.8% (active) and -52.1% (active), respectively.

Consider `O=C1NC(c2ccc(F)cc2)N=C2C(c3ccccc3)=NOC12` (stereo unspecified), for which the growth in assay [1] is 107%; in [2], 99.9%; in assay [3] it was 109%; in assay [4] it was 96.5%; in [5] it was 103%; in [6], 92.1%. Also, the growth is 90.7% in assay [7], 96.8% in assay [8] and 116% in [9].

As for `O=C1Nc2ccccc2C12C=C(c1ccccc1)Nc1c2c(-c2ccccc2)nn1-c1ccccc1` (stereo unspecified), the growth in assay [1] was 84.1%; in assay [2], 96.9%; in assay [3], 82.7%; in [4], 81.4%; in [5], 66.4%; in assay [6], 69.4%. The growth is 44.8% in assay [7], 80.6% in assay [8] and 80.8% in assay [9].

In the case of `CCOC(=O)c1c(C)nc2c(c1N)/C(=C/c1cccs1)C(=O)N2c1ccc(OC)cc1`, the growth was 43.9% in assay [1]; 40.5% in assay [2]; 70.6% in assay [3]; 10.2% in assay [4]; 34.1% in assay [10]; 22% in [5]. Moreover, the growth in [7] was 34.5%; in assay [8], 5.33% (active); in assay [9] it was 63.2%.

In the case of `O=Cc1[nH]c(Sc2ccccc2)c2ccccc12`, the growth was 67.2% in assay [1]; 66.9% in assay [2]; 91.7% in assay [3]; 85.6% in assay [4]; 45.7% in assay [5]; 107% in assay [6]. Also, the growth was 96.1% in [7], 81.1% in [8] and 64.8% in assay [9].

On to `COc1cc(-c2csc(NC(=O)Nc3cc(Cl)cc(Cl)c3)n2)cc(OC)c1OC`, for which the growth is 23.7% in [1]; 27.5% in assay [2]; -42.1% (active) in assay [3]; -64.8% (active) in [4]; -14.3% (active) in assay [5]; 37.5% in assay [6]. Further, the values for the growth in assay [7], in assay [8] and in [9] were -45.9% (active), -29.2% (active) and 5.56% (active), respectively.

In the case of `CCOC(=O)c1ccc(Nc2ncnc3ccc(NC(=O)c4ccccc4)cc23)cc1`, the growth is 83.7% in [1]; 78.2% in assay [2]; 95.6% in assay [3]; 98.8% in assay [4]; 86.4% in assay [5]; 73.3% in assay [6]. Moreover, the values for the growth in assay [7], in [8] and in assay [9] were 91.5%, 86.8% and 104%, respectively.

Regarding `CCc1c(C(=O)N[C@@H](C(=O)OCc2ccccc2)C(C)O)[nH]c2ccc(Cl)cc12` (stereo partly specified), the growth is 80.1% in assay [1]; 21.7% in assay [2]; 75% in assay [3]; 65.8% in [4]; 74.5% in [5]; 77.1% in assay [6]. In addition, the growth in assay [7] was 69.6%; in assay [8], 11.1%; in [9], 48.7%.

(Values after PubChem BioAssay (NCI).)
